According to PubChem BioAssay (NCI):
Compounds without any hit were thinned out: in the full panel of roughly 83,000, 20% have a hit.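 48-hour exposure, single concentration, 96-well plates; percent growth endpoint where 0 means no net growth. Active: below 10.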 Activity calls are given as the source filed them.

Experiments:
Assay in all cases: NCI-60 one-dose screen, 48 h (100 = growth as untreated, 0 = no growth, -100 = all killed)
Details in all cases: 10 µM unless noted
SR leukemia = test system: SR leukemia
RPMI-8226 leukemia = test system: RPMI-8226 leukemia
OVCAR-8 ovarian = test system: OVCAR-8 ovarian
OVCAR-5 ovarian = test system: OVCAR-5 ovarian
OVCAR-4 ovarian = test system: OVCAR-4 ovarian
SK-OV-3 ovarian = test system: SK-OV-3 ovarian
OVCAR-3 ovarian = test system: OVCAR-3 ovarian
HS 578T breast = test system: HS 578T breast
NCI/ADR-RES ovarian = test system: NCI/ADR-RES ovarian
IGROV1 ovarian = test system: IGROV1 ovarian

Measured: growth

O=S(=O)(NCCNc1cc(-c2c(-c3cccc(O)c3)nc3sccn23)ccn1)c1ccc(C(F)(F)F)cc1
inactive: SR leukemia 19.6% | RPMI-8226 leukemia 30.3% | OVCAR-8 ovarian 28.4% | OVCAR-5 ovarian 93.5% | OVCAR-4 ovarian 22.1% | SK-OV-3 ovarian 45.4% | OVCAR-3 ovarian 37.1% | HS 578T breast 42.8% | NCI/ADR-RES ovarian 58%

C=C1C(=O)O[C@H]2[C@H]1CC/C(COC(=O)CCSCCC(=O)OC/C1=C/CC[C@@]3(C)O[C@H]3[C@H]3OC(=O)C(=C)[C@@H]3CC1)=C\CC[C@@]1(C)O[C@@H]21
inactive: OVCAR-4 ovarian 41.7% | SK-OV-3 ovarian 93.6% | HS 578T breast 19.4% | NCI/ADR-RES ovarian 53.4%
active: SR leukemia -15.8% | RPMI-8226 leukemia -27% | OVCAR-8 ovarian 9.02% | OVCAR-5 ovarian -6.34% | OVCAR-3 ovarian -68.8%

CCCCCC(=O)OCC(=O)O[C@@H]1C[C@]2(C(C)C)O[C@@]1(C)[C@@H]1CC[C@@H](C)[C@H]1[C@@H]2OC(=O)/C=C/c1ccccc1
inactive: SR leukemia 76.3% | RPMI-8226 leukemia 66.8% | OVCAR-8 ovarian 19.9% | OVCAR-5 ovarian 112% | OVCAR-4 ovarian 75.7% | SK-OV-3 ovarian 87.9% | IGROV1 ovarian 86.7% | NCI/ADR-RES ovarian 21.7%
active: HS 578T breast -15.5%

CC1(C)CC2=C3C=C[C@@H]4[C@@]5(C)CCC(=O)C(C)(C)[C@@H]5CC[C@@]4(C)[C@]3(C)CC[C@@]2(C(=O)O)CC1=O
inactive: SR leukemia 71.7% | RPMI-8226 leukemia 31.8% | OVCAR-8 ovarian 89.6% | OVCAR-5 ovarian 93.2% | OVCAR-4 ovarian 64.5% | SK-OV-3 ovarian 84.3% | IGROV1 ovarian 85.3% | HS 578T breast 95.6% | NCI/ADR-RES ovarian 93.5%

COc1ccc2c(O)c(/C=C3\N=Nc4ncccc43)oc2c1C[C@H]1CCNC[C@H]1F
inactive: OVCAR-5 ovarian 16% | SK-OV-3 ovarian 21% | NCI/ADR-RES ovarian 31.3%
active: SR leukemia -40.2% | RPMI-8226 leukemia 9.58% | OVCAR-8 ovarian 5.11% | OVCAR-4 ovarian 2.83% | OVCAR-3 ovarian 1.29% | HS 578T breast -6.5%

Cn1cc(-c2nonc2-c2c[nH]c3ccc(Br)cc23)c2cc(Br)ccc21
inactive: SR leukemia 20.5% | RPMI-8226 leukemia 41.3% | OVCAR-8 ovarian 34% | OVCAR-5 ovarian 37.6% | SK-OV-3 ovarian 53.7% | OVCAR-3 ovarian 33.6% | HS 578T breast 31.6% | NCI/ADR-RES ovarian 36.6%
active: OVCAR-4 ovarian -2.18%

O=S(=O)(Nc1cc(Br)c(O)c2ccccc12)c1ccc(F)cc1
inactive: SR leukemia 11.6% | RPMI-8226 leukemia 27.2% | OVCAR-5 ovarian 113% | SK-OV-3 ovarian 99.7% | IGROV1 ovarian 81.4% | HS 578T breast 98.3%
active: OVCAR-8 ovarian 3.09% | OVCAR-4 ovarian -97.5% | NCI/ADR-RES ovarian 4.65%

Cc1nnc(-n2c(O)cc(=O)n(-c3ccccc3)c2=S)nc1/C=C/c1ccc(N(C)C)cc1
inactive: SR leukemia 36.2% | RPMI-8226 leukemia 16.1% | OVCAR-8 ovarian 53.3% | OVCAR-5 ovarian 82.7% | OVCAR-4 ovarian 50.3% | SK-OV-3 ovarian 45.6% | OVCAR-3 ovarian 44.3% | HS 578T breast 47.8% | NCI/ADR-RES ovarian 44.6%

Cn1c(=O)c2[nH]c(N/N=C/c3ccccc3Br)nc2n(C)c1=O
inactive: SR leukemia 89.7% | RPMI-8226 leukemia 105% | OVCAR-8 ovarian 112% | OVCAR-5 ovarian 89.5% | OVCAR-4 ovarian 117% | SK-OV-3 ovarian 117% | IGROV1 ovarian 101% | HS 578T breast 161% | NCI/ADR-RES ovarian 104%

CCc1ccc(Oc2cn[nH]c2-c2ccc(OCCc3ccc(F)cc3)cc2O)cc1
inactive: SR leukemia 101% | RPMI-8226 leukemia 81% | OVCAR-8 ovarian 101% | OVCAR-5 ovarian 90.6% | OVCAR-4 ovarian 89.5% | SK-OV-3 ovarian 102% | OVCAR-3 ovarian 89.4% | HS 578T breast 93.1% | NCI/ADR-RES ovarian 89.2%

COc1ccc(C2=Nc3c/c(=C\c4c(O)[nH]c5ccc(Cl)cc45)ccc3=N2)cc1
active: SR leukemia 2.44%
inactive: RPMI-8226 leukemia 22.7% | OVCAR-8 ovarian 51.7% | OVCAR-5 ovarian 82.9% | OVCAR-4 ovarian 64.2% | SK-OV-3 ovarian 64.6% | OVCAR-3 ovarian 32.7% | HS 578T breast 41.8% | NCI/ADR-RES ovarian 12.7%

COC(=O)c1cc(-c2ccc(S(C)(=O)=O)cc2)[nH]c1N/N=C/c1c(Cl)cccc1Cl
inactive: OVCAR-8 ovarian 29.7% | OVCAR-5 ovarian 42.6% | OVCAR-4 ovarian 59.6% | SK-OV-3 ovarian 29.2%
active: SR leukemia -12.3% | RPMI-8226 leukemia -5.71% | OVCAR-3 ovarian -33.6% | HS 578T breast -30.1% | NCI/ADR-RES ovarian 3.91%

COC(C(=O)[C@@H](O)[C@@H](C)O)[C@@H]1Cc2cc3cc(O[C@H]4C[C@@H](O[C@H]5C[C@@H](O)[C@H](O)C(C)O5)[C@H](O)C(C)O4)c(C)c(O)c3c(O)c2C(=O)[C@H]1O[C@H]1C[C@@H](O[C@H]2C[C@@H](O[C@H]3C[C@@H](O)[C@H](OC)C(C)O3)[C@@H](O)C(C)O2)[C@H](O)C(C)O1 (stereo partly specified)
active: SR leukemia 3.51% | RPMI-8226 leukemia 0.837% | OVCAR-8 ovarian 7.56%
inactive: OVCAR-5 ovarian 14.8% | OVCAR-4 ovarian 11.8% | SK-OV-3 ovarian 19.1% | IGROV1 ovarian 16.9% | HS 578T breast 20.3% | NCI/ADR-RES ovarian 59.5%

Cc1oc(-c2ccc(Cl)cc2)nc1/C=C/C(=O)c1ccccc1
inactive: SR leukemia 93.7% | RPMI-8226 leukemia 90.9% | OVCAR-8 ovarian 98.7% | OVCAR-5 ovarian 115% | OVCAR-4 ovarian 79.4% | SK-OV-3 ovarian 100% | IGROV1 ovarian 93% | HS 578T breast 100% | NCI/ADR-RES ovarian 104%

Fc1ccc(Nc2nc3nonc3nc2Nc2ccc(I)cc2)cc1
inactive: OVCAR-5 ovarian 37.5% | OVCAR-4 ovarian 17.8%
active: SR leukemia -4.09% | RPMI-8226 leukemia -11.6% | OVCAR-8 ovarian 4.01% | SK-OV-3 ovarian -24.5% | OVCAR-3 ovarian 9.78% | HS 578T breast 8.99% | NCI/ADR-RES ovarian 4.92%

Nc1c(C(=O)Nc2ccccc2Cl)sc2nc3c(cc12)C(O)CCC3 (stereo unspecified)
inactive: SR leukemia 13.4% | RPMI-8226 leukemia 25.2% | OVCAR-8 ovarian 32.3% | OVCAR-5 ovarian 80.6% | OVCAR-4 ovarian 53.9% | SK-OV-3 ovarian 42.9% | OVCAR-3 ovarian 15.5% | HS 578T breast 58.5% | NCI/ADR-RES ovarian 18.8%

COCCNC(=O)c1ccc(-c2nc3ccc4[nH]ncc4c3c3c2CCCC3)cc1
active: SR leukemia 5.46% | SK-OV-3 ovarian 6.55% | HS 578T breast -6.17%
inactive: RPMI-8226 leukemia 29.6% | OVCAR-8 ovarian 46% | OVCAR-5 ovarian 67.8% | OVCAR-4 ovarian 61.9% | OVCAR-3 ovarian 56% | NCI/ADR-RES ovarian 63.9%

O=C(Nc1ncc(Cc2ccc(Cl)c(C(F)(F)F)c2)s1)c1ccc2nnsc2c1
inactive: SR leukemia 57% | RPMI-8226 leukemia 40.8% | OVCAR-8 ovarian 54.8% | OVCAR-5 ovarian 55.8% | OVCAR-4 ovarian 50.7% | SK-OV-3 ovarian 62.5% | IGROV1 ovarian 67.9% | HS 578T breast 84% | NCI/ADR-RES ovarian 40.9%

O=C1c2cccnc2C(=O)c2c1c(C(=O)NCCCN1CCCCC1)c1ccccn21
inactive: HS 578T breast 36.3%
active: SR leukemia -15.3% | RPMI-8226 leukemia -10.9% | OVCAR-8 ovarian -13.3% | OVCAR-5 ovarian -0.385% | OVCAR-4 ovarian -88% | SK-OV-3 ovarian -15.7% | OVCAR-3 ovarian -34.8% | NCI/ADR-RES ovarian -15.5%

O=Cc1ccc([N+](=O)[O-])s1
inactive: SR leukemia 63.2% | RPMI-8226 leukemia 94.6% | OVCAR-8 ovarian 87.1% | OVCAR-5 ovarian 93.7% | OVCAR-4 ovarian 98.3% | SK-OV-3 ovarian 109% | IGROV1 ovarian 79.8% | HS 578T breast 113% | NCI/ADR-RES ovarian 95.2%

CCc1ccc(C(=O)/C=C/C23c4ccccc4C(c4ccccc42)C2C(=O)NC(=O)C23)cc1 (stereo unspecified)
active: SR leukemia 0.497% | RPMI-8226 leukemia -35.1% | OVCAR-8 ovarian -20% | OVCAR-3 ovarian -59.7% | NCI/ADR-RES ovarian 4.03%
inactive: OVCAR-5 ovarian 15.7% | OVCAR-4 ovarian 37.5% | SK-OV-3 ovarian 38.6% | HS 578T breast 41%

Cn1cccc1C(=O)C1C(c2cccc([N+](=O)[O-])c2)C2C3CCCCC3CN2C12C(=O)Nc1ccc(Cl)cc12 (stereo unspecified)
inactive: RPMI-8226 leukemia 19.6% | OVCAR-8 ovarian 63.8% | OVCAR-5 ovarian 68.1% | OVCAR-4 ovarian 70.5% | SK-OV-3 ovarian 70.1% | OVCAR-3 ovarian 70.2% | HS 578T breast 55.7% | NCI/ADR-RES ovarian 51%
active: SR leukemia 5.9%

CCOC(=O)c1cc2c(=O)oc3ccccc3c2oc1=O
inactive: RPMI-8226 leukemia 84.7% | OVCAR-8 ovarian 102% | OVCAR-5 ovarian 100% | OVCAR-4 ovarian 96.4% | SK-OV-3 ovarian 102% | OVCAR-3 ovarian 112% | HS 578T breast 100% | NCI/ADR-RES ovarian 112%
active: SR leukemia -26%

CCOC(=O)C1=C(NC)OCC1=O
inactive: SR leukemia 93.6% | RPMI-8226 leukemia 99.6% | OVCAR-8 ovarian 98.6% | OVCAR-5 ovarian 115% | OVCAR-4 ovarian 112% | SK-OV-3 ovarian 110% | IGROV1 ovarian 113% | HS 578T breast 94.7% | NCI/ADR-RES ovarian 105%

COc1ccc(/C=C2\COc3ccc(O)cc3C2=O)c(OC)c1OC
active: RPMI-8226 leukemia 8.76%
inactive: SR leukemia 16.5% | OVCAR-8 ovarian 67% | OVCAR-5 ovarian 95.8% | OVCAR-4 ovarian 79.3% | SK-OV-3 ovarian 112% | IGROV1 ovarian 91.3% | HS 578T breast 78% | NCI/ADR-RES ovarian 55.1%

CCO/C=N/C1=C(C#N)C(c2ccc(OC)cc2)c2sc3c(F)cccc3c2O1 (stereo unspecified)
active: RPMI-8226 leukemia 7.6% | OVCAR-3 ovarian 8.12% | HS 578T breast 4.04%
inactive: SR leukemia 25.5% | OVCAR-8 ovarian 36.5% | OVCAR-5 ovarian 63.8% | OVCAR-4 ovarian 64.8% | SK-OV-3 ovarian 49.6% | NCI/ADR-RES ovarian 16.9%

CC12CCC3c4ccccc4CCC3(CO1)C2 (stereo unspecified)
inactive: SR leukemia 99.1% | RPMI-8226 leukemia 97.1% | OVCAR-8 ovarian 103% | OVCAR-5 ovarian 96.3% | OVCAR-4 ovarian 108% | SK-OV-3 ovarian 98.3% | IGROV1 ovarian 121% | HS 578T breast 93.5% | NCI/ADR-RES ovarian 106%

COc1cnc2c(c1)C(=O)c1c-2n(CCCNCCO)c(=O)c2ccncc12
active: SR leukemia -4.25% | RPMI-8226 leukemia -4.03% | OVCAR-8 ovarian -6.28% | OVCAR-5 ovarian -0.667% | OVCAR-4 ovarian -4.81% | SK-OV-3 ovarian 6.1% | OVCAR-3 ovarian 8.44%
inactive: HS 578T breast 23.5% | NCI/ADR-RES ovarian 58.8%

COC1=CC(c2ccc[nH]2)=N/C1=C\c1[nH]c(C)c(C(=O)OCc2ccccc2)c1C
active: SR leukemia 9.69% | RPMI-8226 leukemia -18% | OVCAR-8 ovarian -26.6% | OVCAR-5 ovarian -38.5% | OVCAR-4 ovarian -36.5% | SK-OV-3 ovarian 7.66% | OVCAR-3 ovarian -66% | HS 578T breast -37% | NCI/ADR-RES ovarian 0.894%
